This note sets out measurements from PubChem BioAssay (Tox21).

Values joined by “and” are separate entries in the source; they are usually repeats but may differ in a detail not shown here. Equal values may be shown once. Records with an inconclusive call do not appear. The source holds several records for some structures; these can differ, active in one and inactive in another. Active and inactive are the calls of the source. Unless noted, calls follow the shape of the dose curve; as a rule, active = well fitted curve in the direction sought with a large enough effect in the repeat runs; inconclusive = weak or mixed curves; inactive = no such curve, though single readings can be large; an effect the other way counts as inactive or inconclusive.

Assay [1] is described as follows: qHTS assay to identify small molecule agonists of the vitamin D receptor (VDR) signaling pathway - cell viability counter screen (AID 743224). Also: nearly all actives have a fitted effect of over 50% in size. Also: potency is read from the fitted curve at half-maximal effect. Summed up: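 VDR-bla cell line, quantitative HTS format; 16 h compound incubation (37C, 5% CO2); ATP-based CellTiter-Glo luminescence measured in the reporter assay wells.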
(In general: qHTS replaces the single test concentration by a dilution series.)

Assay [2] is described as follows: qHTS assay to identify small molecule antagonists of the vitamin D receptor (VDR) signaling pathway - cell viability counter screen (AID 743225). Also: nearly all actives have a fitted effect of over 50% in size. Also: potency is read from the fitted curve at half-maximal effect. Summed up: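 Luminescent cell viability (CellTiter-Glo) in VDR-bla HEK 293T cells after 16 h compound exposure at 37C in the presence of 3 nM final 1-alpha,25-dihydroxy vitamin D3.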
Assay [3] can be described thus: qHTS assay to identify small molecule agonists of the NFkB signaling pathway - cell viability counter screen (AID 1159515; calls by dose curve; also: series mostly up to about 61 µM; nearly all actives have a fitted effect of over 55% in size). Summed up: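 Viability in NFkB-bla ME-180 cells was measured by CellTiter-Glo luminescence, 30 min room temperature, in wells already treated 5 hr with compounds and read for reporter FRET.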
Assay [4] is described as follows: qHTS assay to identify small molecule agonists of the endoplasmic reticulum stress response signaling pathway - cell viability counter screen (AID 1159517; calls by dose curve; also: nearly all actives have a fitted effect of over 50% in size; also: potency is read from the fitted curve at half-maximal effect). Put shortly: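 ESRE-bla HeLa cells, 1,500 per well, seeded overnight then treated with compounds for 5 hr at 37 C. After the beta-lactamase read, viability in the same wells is measured by CellTiter-Glo luminescence after 30 min at room temperature.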

Assay [5] has as its target Nuclear receptor ROR-gamma (Homo sapiens) (UniProt P51449). In words: qHTS assay to identify small molecule antagonists of the retinoid-related orphan receptor gamma (ROR-gamma) signaling pathway (AID 1159521; also: nearly all actives have a fitted effect of over 50% in size; also: potency is read from the fitted curve at half-maximal effect). Put shortly:
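CHO cells expressing RORγ under a TET-on promoter, luciferase under RORE control. Dox 1 uM final, 16 h; compounds added 2 h prior. Luminescence decrease measured.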

Assay [6] can be described thus: qHTS assay to identify small molecule agonists of the AP-1 signaling pathway - cell viability counter screen (AID 1159525; calls by dose curve; also: nearly all actives have a fitted effect of over 55% in size; also: potency is read from the fitted curve at half-maximal effect). Summed up:
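AP-1-bla ME-180 cells in Opti-MEM with 0.5% dialyzed FBS, compound exposure 5 h at 37 C in 15-point titration. Viability read in the same wells as ATP content by CellTiter-Glo luminescence, normalised to tetra-n-octylammonium bromide and DMSO controls.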

Assay [7] is described as follows: qHTS assay to identify small molecule agonists of the RXR signaling pathway - cell viability counter screen (AID 1159529). Also: nearly all actives have a fitted effect of over 50% in size. Also: potency is read from the fitted curve at half-maximal effect. Put shortly:
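Same-well viability check after the LiveBLAzer FRET read: CellTiter-Glo added, luminescence measured after 30 min at room temperature. Reporter HEK 293T cells had been treated with compounds for 16 hr following a 5 hr preincubation.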

Assay [8] is described as follows: qHTS assay to identify small molecule antagonists of the retinoid acid receptor (RAR) signaling pathway - cell viability counter screen (AID 1159551). Also: nearly all actives have a fitted effect of over 35% in size. Also: potency is read from the fitted curve at half-maximal effect. Summed up:
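Following overnight attachment, C3RL4 reporter cells received DMSO-dissolved compounds and then retinol (1 uM final). Six hours later at 37 C, ATP content was measured by CellTiter-Glo luminescence.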

Assay [9] in a line: qHTS assay to identify small molecule antagonists of the retinoic acid receptor (RAR) signaling pathway (AID 1159552; also: nearly all actives have a fitted effect of over 50% in size; also: potency is read from the fitted curve at half-maximal effect). Summed up: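 Readout: luciferase luminescence, 30 min post-reagent at RT. Setup: C3RL4 RARE reporter cells, compounds plus retinol 1 uM final, 6 hr incubation at 37 C and 5% CO2.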
Assay [10] has as its target Retinoic acid receptor RXR-alpha (Homo sapiens) (UniProt P19793). In words: qHTS assay to identify small molecule agonists of the RXR signaling pathway (AID 1159527; calls by dose curve; also: nearly all actives have a fitted effect of over 35% in size). Put shortly: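 Beta-lactamase reporter assay, agonist format. Engineered HEK 293T line, charcoal-stripped FBS at 2%, overnight (16 hr) exposure, fluorescence at 460 and 530 nm after 405 nm excitation.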

Assay [11] in a line: qHTS assay to identify small molecule agonists of the retinoic acid receptor (RAR) signaling pathway (AID 1159553). Summed up:
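Cell line C3RL4, RARE luciferase reporter. Treatment: compounds in DMSO, 6 hr, 37 C, 5% CO2, after overnight plating. Detection: luminescence, 30 min RT after reagent.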

Assay [12] can be described thus: qHTS assay to identify small molecule antagonists of the retinoid-related orphan receptor gamma (ROR-gamma) signaling pathway - cell viability counter screen (AID 1159520). Also: nearly all actives have a fitted effect of over 50% in size. Also: potency is read from the fitted curve at half-maximal effect. Put shortly:
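Tet-on ROR gamma CHO cells were given compounds for 2 hr, then doxycycline hyclate at 1 uM final, and incubated 16 hr at 37 C. Viability was measured as ATP content by CellTiter-Glo luminescence.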

Assay [13] can be described thus: qHTS assay to identify small molecule agonists of the AP-1 signaling pathway (AID 1159526; calls by dose curve).
Assay [14] can be described thus: qHTS assay to identify small molecule antagonists of the estrogen related receptor (ERR) signaling pathway - cell viability counter screen (AID 1224818).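 Also: series mostly up to about 46 µM; viability measured after 17.5 h of compound exposure.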 Put shortly: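 Here, ERR cells are plated at 2,000 cells per well, allowed 6 h to attach, and treated with compounds in DMSO for 17.5 h at 37 C. CellTiter-Fluor is then added and fluorescence read after 30 min.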

The nature of assay [15]: qHTS assay to identify small molecule antagonists of the estrogen related receptor (ERR) signaling pathway (AID 1224819). Put shortly: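 LOPAC library screened for antagonism as reduced One-Glo luminescence in ERR reporter cells (2,000/well). Compounds were added after 6 h pre-incubation and left 18 h at 37C; reading followed a 30 min room-temperature reagent step.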
Assay [16] can be described thus: qHTS assay to identify small molecule agonists of the estrogen related receptor (ERR) signaling pathway (AID 1224820). Put shortly: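 Cells: ERR line from NTP, 2,000/well. Pre-incubation 6 h, 37 C/5% CO2. Compound (DMSO) pin transfer, 18 h 37 C. One-Glo, 30 min RT, luminescence.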
Assay [17] has as its system estrogen-related receptor alpha (ERRalpha) with PGC-1alpha coactivator, human. In words: qHTS assay to identify small molecule antagonists of the estrogen related receptor signaling pathway with the pleiotropic PPARgamma coactivator (PGC) (AID 1224821; calls by dose curve). Summed up:
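Luminescent read-out (One-Glo, 30 min at room temperature) following 18 h treatment of PGC/ERR cells at 37 C with compounds delivered in DMSO. Cells had settled 6 h at 37 C/5% CO2 before dosing.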

A short description of assay [18]: qHTS assay to identify small molecule antagonists of the estrogen related receptor signaling pathway with the pleiotropic PPARgamma coactivator (PGC) cell viability counter screen (AID 1224822; also: series mostly up to about 46 µM). Summed up:
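qHTS format, DMSO compound stocks pin-transferred onto PGC/ERR cells 6 h after plating; 17.5 h exposure at 37 C, then CellTiter-Fluor fluorescence.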

Assay [19] can be described thus: qHTS assay to identify small molecule agonists of the estrogen related receptor signaling pathway with the pleiotropic PPARgamma coactivator (PGC) (AID 1224823). Summed up:
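Steps: plate PGC/ERR cells at 2,000 cells/well; incubate 6 h, 37 C/5% CO2; pin-transfer compounds (DMSO); incubate 18 h, 37 C; add One-Glo; 30 min RT; read luminescence.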

Chain of Retinoic acid receptor RXR-alpha (Homo sapiens) (P19793 whole entry, looked up): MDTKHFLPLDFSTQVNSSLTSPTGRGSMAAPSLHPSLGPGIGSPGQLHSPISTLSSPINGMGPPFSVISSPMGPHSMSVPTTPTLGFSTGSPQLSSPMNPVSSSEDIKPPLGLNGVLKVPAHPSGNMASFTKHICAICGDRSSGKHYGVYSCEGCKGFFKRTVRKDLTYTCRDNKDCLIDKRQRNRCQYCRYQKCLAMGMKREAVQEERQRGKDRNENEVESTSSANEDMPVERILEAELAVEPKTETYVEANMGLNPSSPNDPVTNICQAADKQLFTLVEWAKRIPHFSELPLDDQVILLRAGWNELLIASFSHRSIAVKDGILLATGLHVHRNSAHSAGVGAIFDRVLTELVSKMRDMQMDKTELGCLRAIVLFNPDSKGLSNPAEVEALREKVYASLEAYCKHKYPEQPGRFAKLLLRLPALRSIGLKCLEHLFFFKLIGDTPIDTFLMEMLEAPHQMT

In the case of `NC(=O)N1C(=O)C(C(=O)c2cc(Cl)cs2)c2cc(F)c(Cl)cc21` (stereo unspecified), the Potency was 21.9 µM (active) in [1], 13.8 µM (active) in assay [2], 19.3 µM (active) in assay [5] and 49 µM (active) in assay [7]. Besides, the Potency result in assay [3], in assay [4], in assay [6], in [8] and in assay [9] was “inactive” in each case.
`CCCCCCCCOC(=O)c1ccc(O)cc1`: the Potency in assay [1] is 21.8 µM (active) and 49 µM (active); in assay [2] it was 49 µM (active); in [4], 54.9 µM (active); in assay [6] it was 54.8 µM (active); in assay [7], 43.5 µM (active) and inactive. Further, the Potency result in [3], in assay [10], in assay [8], in assay [9] and in [11] was “inactive” throughout.
Turning to `CC(C)(C)C1CCC(CC2=C(O)c3ccccc3C(=O)C2=O)CC1` (stereo unspecified), the Potency entry in [3], in [4], in [6], in [7] and in [11] was “inactive” throughout.
Consider `[Cl][Au]([Cl])[Cl]`, for which the Potency in assay [1] was 3.89 µM (active); in [2] it was 11 µM (active); in assay [5], 5.45 µM (active); in [7] it was 24.5 µM (active); in assay [9] it was 30.6 µM (active). Moreover, the Potency entry in [3], in assay [4] and in [6] was “inactive” throughout.
For the compound `Nc1nc2ccccc2n1Cc1ccc(F)cc1`, the Potency result in assay [1], in assay [2], in [3], in assay [4], in [6] and in [7] was “inactive” each time. Also, the Potency result in assay [8], in assay [9] and in [11] was “inactive” in each case. Also, the Potency in assay [5] was 10.6 µM (active).
Take `Clc1ccc2nsnc2c1NC1=NCCN1`: the Potency result in assay [1], in assay [2], in assay [3], in assay [12], in assay [6] and in assay [13] was “inactive” in each case. For the same compound, the Potency result in assay [10], in assay [7], in assay [8], in assay [9], in assay [11] and in assay [14] was “inactive” each time. The Potency result in assay [15], in assay [17] and in assay [18] was “inactive” in each case. Besides, the call in assay [16] and in assay [19] was inactive.
On to `O=C1C=CC(=O)N1`, for which the Potency in assay [1] is 12.6 µM (active); in assay [2], 35.6 µM (active); in [12], 12.5 µM (active); in [5] it was 5.59 µM (active); in assay [7], 22.5 µM (active); in assay [8], 31.4 µM (active). Further, the Potency in assay [9] was 8.86 µM (active). The Potency result in [3] was “inactive”.
Consider `Cc1cccc2c1cc1ccc3cccc4ccc2c1c34`, for which the Potency result in assay [1], in assay [2], in assay [3], in assay [12], in assay [5] and in [6] was “inactive” throughout. The Potency result in assay [7], in assay [8] and in assay [9] was “inactive” throughout.
